Active and inactive are the calls of the source.
Tests used:
Albumin (Bos taurus) = Albumin (Bos taurus) (UniProt P02769); experiment: compounds binding labelled BSA control protein – biochemical, small-molecule microarray, Alexa647 label, 635/667 nm fluorescence, artefact control for SMM control protein annotation, profiling panel (AID 1118); conditions: BSA-A647 binding, fluorescence 635 nm, higher = more signal;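 further: score merges 667 nm emission intensity and signal-to-noise per printed compound spot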
Sequence of Albumin (Bos taurus) (P02769 whole entry, looked up): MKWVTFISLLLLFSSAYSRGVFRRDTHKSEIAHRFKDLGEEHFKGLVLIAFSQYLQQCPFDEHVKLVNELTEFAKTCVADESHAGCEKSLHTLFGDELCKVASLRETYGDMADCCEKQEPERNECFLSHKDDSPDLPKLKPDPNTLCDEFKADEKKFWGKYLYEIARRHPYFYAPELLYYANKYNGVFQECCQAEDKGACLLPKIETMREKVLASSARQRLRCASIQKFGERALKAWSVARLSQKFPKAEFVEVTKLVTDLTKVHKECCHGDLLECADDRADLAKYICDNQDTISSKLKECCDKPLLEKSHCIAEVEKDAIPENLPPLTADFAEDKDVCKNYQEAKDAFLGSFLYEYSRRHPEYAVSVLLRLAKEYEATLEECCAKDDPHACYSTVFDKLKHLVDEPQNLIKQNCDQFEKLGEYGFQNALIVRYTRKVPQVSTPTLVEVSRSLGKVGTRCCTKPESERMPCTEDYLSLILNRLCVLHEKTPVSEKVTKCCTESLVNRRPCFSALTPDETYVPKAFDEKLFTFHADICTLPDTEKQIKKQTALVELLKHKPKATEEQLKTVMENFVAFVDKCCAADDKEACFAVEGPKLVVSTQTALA

[1] = probe aXIP binding to arrayed compounds – biochemical, NeuroSMM set, 635/667 nm fluorescence, primary screen (AID 1119); conditions: small-molecule microarray, higher = more signal, called active from +8 up or from −8 down;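 further: probe is the protein aXip251-270 applied at 1 µg/mL to compound-printed slides; binding of probe to printed compounds measured as 667 nm fluorescence plus signal to noise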
[2] = probe aNOTCH3 binding on compound microarray – biochemical, small-molecule microarray, 635/667 nm fluorescence, primary screen (AID 1120); conditions: higher = more signal;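 further: probe is a biotin-tagged antibody raised against NOTCH3 rather than NOTCH3 protein; score merges spot fluorescence near 667 nm with spot signal to noise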
[3] = probe aNOTCH2 binding on compound microarray – biochemical, small-molecule microarray, 635/667 nm fluorescence, primary screen (AID 1121); conditions: higher = more signal;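 further: score merges feature fluorescence read at 667 nm with its signal to noise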
[4] = biological target: Carbonic anhydrase 2 (Homo sapiens) (UniProt P00918); experiment: compounds binding carbonic anhydrase 2 – biochemical, small-molecule microarray, Alexa647-labelled CAII, profiling panel (AID 1122); conditions: CAII-A647 binding fluorescence, higher = more signal
[5] = COS7 lysate on small-molecule microarray, probe aHis, 635 nm (AID 1123); conditions: COS7 cell lysate, fluorescence, higher = more signal;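 further: z-score combines 667nm fluorescence intensity with signal-to-noise per printed compound spot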
[6] = probe aLAP1 signal on lysate-treated microarray – cell lysate, small-molecule microarray, COS7 lysate, primary screen (AID 1124); conditions: probe aLAP1, fluorescence, higher = more signal;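 further: lysate comes from COS7 cells expressing LAP1 and is applied at 0.3 µg/mL; score merges spot fluorescence near 667 nm with signal-to-noise over triplicate slides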
Sam68 (KHDRBS1) = experiment: compounds binding KHDRBS1 protein – biochemical, small-molecule microarray, 635 nm fluorescence, primary screen (AID 1125); conditions: higher = more signal;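 further: score merges 667 nm channel intensity with signal to noise over triplicate slides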
[7] = test system: Chordin-like protein 2 (CHRDL2); experiment: compounds binding chordin-like 2 – biochemical, small-molecule microarray, 635 nm fluorescence, primary screen (AID 1126); conditions: fluorescence 635 nm, higher = more signal;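 further: printed compound slides probed with Chrdl2 protein at 4 µg/mL for 1 h at 4 C; score merges 667 nm emission intensity with signal to noise over three replicate slides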
[8] = biological target: Concanavalin-A (Canavalia ensiformis) (UniProt P02866); experiment: compounds binding concanavalin A lectin – biochemical, small-molecule microarray, Alexa647 label, 635 nm, artefact control for SMM control protein annotation, primary screen (AID 1127); conditions: ConA-A647 binding fluorescence, higher = more signal;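 further: z combines 667 nm emission intensity with signal-to-noise across three replicate slides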
Sequence of Concanavalin-A (Canavalia ensiformis) (P02866 whole entry, looked up): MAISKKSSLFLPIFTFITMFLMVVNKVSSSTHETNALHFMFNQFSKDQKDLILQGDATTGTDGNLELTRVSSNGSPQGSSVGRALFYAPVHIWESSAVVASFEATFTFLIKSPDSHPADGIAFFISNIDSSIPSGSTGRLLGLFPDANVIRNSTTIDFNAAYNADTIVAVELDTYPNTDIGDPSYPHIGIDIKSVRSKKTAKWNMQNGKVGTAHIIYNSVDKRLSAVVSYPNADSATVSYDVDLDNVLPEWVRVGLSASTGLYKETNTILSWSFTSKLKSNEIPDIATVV

[9] = compounds binding Alexa647 anti-His antibody – biochemical, small-molecule microarray, 635 nm fluorescence, artefact control for SMM control protein annotation, primary screen (AID 1128); conditions: higher = more signal;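 further: score merges feature fluorescence with signal-to-noise for each printed compound spot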
[10] = test system: Human papillomavirus type 1a E7 protein (residues 1-88); experiment: HPV1a E7 small-molecule binders, primary screen, biochemical, small-molecule microarray, residues 1-88, 635 nm (AID 1129); conditions: small-molecule microarray binding, fluorescence 635 nm; higher = more signal
[11] = biological target: Focal adhesion kinase 1 (Homo sapiens) (UniProt Q05397); experiment: PTK2 protein binding on printed compound slides – biochemical, small-molecule microarray, 635/667 nm fluorescence, BSA, DTT, primary screen (AID 1130); conditions: 635 nm fluorescence, higher = more signal;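 further: composite of spot emission at 667 nm and signal to noise over triplicate slides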
Sequence of Focal adhesion kinase 1 (Homo sapiens) (Q05397 whole entry, looked up): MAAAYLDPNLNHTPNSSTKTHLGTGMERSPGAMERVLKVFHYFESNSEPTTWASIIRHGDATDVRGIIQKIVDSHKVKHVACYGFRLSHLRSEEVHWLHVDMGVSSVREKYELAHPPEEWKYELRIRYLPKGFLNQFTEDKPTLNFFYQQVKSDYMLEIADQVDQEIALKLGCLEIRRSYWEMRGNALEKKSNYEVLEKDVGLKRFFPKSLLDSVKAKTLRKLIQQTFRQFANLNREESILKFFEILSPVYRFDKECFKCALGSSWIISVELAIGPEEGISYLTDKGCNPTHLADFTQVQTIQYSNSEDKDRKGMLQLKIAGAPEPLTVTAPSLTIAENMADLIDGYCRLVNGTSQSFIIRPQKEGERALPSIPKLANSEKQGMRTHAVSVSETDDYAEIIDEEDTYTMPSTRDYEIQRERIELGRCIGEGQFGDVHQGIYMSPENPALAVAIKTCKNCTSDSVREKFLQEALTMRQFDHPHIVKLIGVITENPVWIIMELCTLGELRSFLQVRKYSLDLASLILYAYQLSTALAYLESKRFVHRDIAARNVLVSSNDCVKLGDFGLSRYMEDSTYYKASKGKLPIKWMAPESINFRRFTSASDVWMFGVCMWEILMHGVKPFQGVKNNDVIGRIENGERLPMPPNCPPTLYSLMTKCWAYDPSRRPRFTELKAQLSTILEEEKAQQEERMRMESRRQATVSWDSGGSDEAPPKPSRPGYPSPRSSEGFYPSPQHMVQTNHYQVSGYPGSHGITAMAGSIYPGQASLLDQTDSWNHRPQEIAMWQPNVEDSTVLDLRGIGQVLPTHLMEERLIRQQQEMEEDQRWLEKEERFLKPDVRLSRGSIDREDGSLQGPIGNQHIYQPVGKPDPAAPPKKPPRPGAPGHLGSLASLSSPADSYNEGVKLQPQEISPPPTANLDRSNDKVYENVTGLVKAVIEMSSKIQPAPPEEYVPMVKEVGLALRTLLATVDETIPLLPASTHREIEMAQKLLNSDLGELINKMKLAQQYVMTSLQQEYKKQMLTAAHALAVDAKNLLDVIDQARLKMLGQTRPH

[12] = test system: Fibrinogen (Alexa647-labelled); experiment: Alexa647-fibrinogen binding to printed small molecules – biochemical, small-molecule microarray, 635/667 nm fluorescence, artefact control for SMM control-protein annotation, profiling panel (AID 1131); conditions: fibrinogen-A647 binding fluorescence, higher = more signal;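 further: z-score merges 667 nm fluorescence with per-spot signal-to-noise over triplicate slides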
[13] = biological target: Follistatin (Homo sapiens) (UniProt P19883); experiment: FST protein binding to printed compounds – biochemical, small-molecule microarray, 635/667 nm fluorescence, primary screen (AID 1132); conditions: 635 nm fluorescence, higher = more signal
Sequence of Follistatin (Homo sapiens) (P19883 whole entry, looked up): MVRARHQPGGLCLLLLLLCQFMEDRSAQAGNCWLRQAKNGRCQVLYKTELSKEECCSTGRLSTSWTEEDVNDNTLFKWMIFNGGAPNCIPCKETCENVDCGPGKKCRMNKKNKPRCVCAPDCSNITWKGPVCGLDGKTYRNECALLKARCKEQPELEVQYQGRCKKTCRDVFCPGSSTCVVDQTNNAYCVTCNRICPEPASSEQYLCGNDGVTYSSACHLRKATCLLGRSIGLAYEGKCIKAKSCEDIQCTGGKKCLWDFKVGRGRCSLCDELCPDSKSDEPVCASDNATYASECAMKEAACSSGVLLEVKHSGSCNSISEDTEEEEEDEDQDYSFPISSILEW

[14] = biological target: Fibroblast growth factor 2 (Homo sapiens) (UniProt P09038); experiment: basic fibroblast growth factor binding to printed compounds – biochemical, small-molecule microarray, 635/667 nm fluorescence, primary screen (AID 1133); conditions: FGF2, fluorescence 635/667, higher = more signal
Sequence of Fibroblast growth factor 2 (Homo sapiens) (P09038 whole entry, looked up): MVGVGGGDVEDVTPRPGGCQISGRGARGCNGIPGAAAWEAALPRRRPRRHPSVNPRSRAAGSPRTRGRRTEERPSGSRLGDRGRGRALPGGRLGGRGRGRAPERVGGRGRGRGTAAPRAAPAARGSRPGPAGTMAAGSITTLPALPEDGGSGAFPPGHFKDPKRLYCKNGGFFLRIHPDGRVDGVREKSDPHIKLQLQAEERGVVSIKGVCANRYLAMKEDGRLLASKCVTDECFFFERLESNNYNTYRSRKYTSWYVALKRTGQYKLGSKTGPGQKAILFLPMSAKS

[15] = JC-1 mitochondrial potential readout, lung cancer cells – cell-based, A549, JC-1 fluorescence, basal, 24 h, 100 nL, profiling panel (AID 1138); conditions: higher = more signal;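 further: A549 lung adenocarcinoma cells under basal conditions with no added stimulus; test concentration not given here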
Lefty1 = Lefty1 protein binding to printed compounds – biochemical, small-molecule microarray, 635/667 nm fluorescence, primary screen (AID 1139); conditions: fluorescence 635/667, higher = more signal
[16] = test system: wheat germ agglutinin (Triticum aestivum), Alexa647-labelled; experiment: Alexa647-WGA lectin binding to printed small molecules – biochemical, small-molecule microarray, 635/667 nm fluorescence, artefact control for SMM control-protein annotation, profiling panel (AID 1140); conditions: WGA-A647 binding, 635 nm fluorescence, higher = more signal;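 further: score merges 667 nm feature emission with signal to noise over triplicate slides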
[17] = biological target: Luciferin 4-monooxygenase (Photinus pyralis) (UniProt P08659); experiment: inhibition of purified Photinus pyralis luciferase – biochemical, luminescence, purified enzyme, 2006 set, primary screen (AID 1141); conditions: purified firefly luciferase, SteadyGlo luminescence, 30 min; higher = more signal, called active from +8 up or from −8 down;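 further: cell-free assay with purified firefly luciferase at 100 ng per well in PBS; test concentration not given here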
Sequence of Luciferin 4-monooxygenase (Photinus pyralis) (P08659 whole entry, looked up): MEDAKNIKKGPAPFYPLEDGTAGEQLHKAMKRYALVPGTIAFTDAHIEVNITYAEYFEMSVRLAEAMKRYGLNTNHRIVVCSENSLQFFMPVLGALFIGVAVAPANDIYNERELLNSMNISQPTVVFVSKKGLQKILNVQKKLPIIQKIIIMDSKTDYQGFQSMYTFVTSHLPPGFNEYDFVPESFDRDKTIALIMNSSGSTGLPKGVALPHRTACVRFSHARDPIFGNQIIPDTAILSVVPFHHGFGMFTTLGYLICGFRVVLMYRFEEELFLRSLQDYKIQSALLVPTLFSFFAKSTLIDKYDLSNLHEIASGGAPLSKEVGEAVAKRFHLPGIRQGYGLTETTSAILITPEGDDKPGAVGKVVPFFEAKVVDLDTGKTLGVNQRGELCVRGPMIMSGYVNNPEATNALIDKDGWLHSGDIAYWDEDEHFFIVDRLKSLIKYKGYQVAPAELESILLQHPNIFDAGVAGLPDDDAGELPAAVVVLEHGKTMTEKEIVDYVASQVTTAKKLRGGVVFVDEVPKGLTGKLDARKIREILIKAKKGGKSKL

With `C=CCC(OC(C)=O)[C@@H]1[C@@H](N(Cc2ccc(-c3ccccc3)cc2)C(=O)c2ccc(C)cc2)c2cc(OCCCO)ccc2N1C(=O)c1ccc(-c2ccccc2)cc1` (stereo not given in full) the composite z-score (Albumin (Bos taurus)) was 0.101, the composite Z-score [1] was 0.451 (inactive) and the composite z-score [2] was -0.0933. It also gave a composite z-score [3] of -0.0664, a composite z-score [4] of -0.102 and a composite z-score [5] of 0.23. The composite z-score [6] was 0.232, the composite z-score (Sam68 (KHDRBS1)) was -0.0015 and the composite z-score [7] was -0.0151. The composite z-score [8] was -0.925, the composite z-score [9] was -0.958 and the composite z-score [10] was 0.438. The composite z-score [11] was 0.248, the composite z-score [12] was -0.195 and the composite z-score [13] was 0.217. The composite z-score [14] was 0.0217, the z-score [15] was 2.98 and the composite z-score (Lefty1) was -0.166. The composite z-score [16] was 0.258 and the z-score [17] was -1.81 (inactive).
For `CC(C)(C)OC(=O)CC[C@@]1(C(=O)NCc2ccccc2)N=C(c2ccc(OCCCO)cc2)O[C@@H]1c1ccccc1`, the composite z-score (Albumin (Bos taurus)) was 0.974, the composite Z-score [1] was -0.216 (inactive) and the composite z-score [2] was 0.132. It also gave a composite z-score [3] of 0.09, a composite z-score [4] of 0.655 and a composite z-score [5] of 2.91. For the same compound, the composite z-score [6] was 0.494, the composite z-score (Sam68 (KHDRBS1)) was 1.3 and the composite z-score [7] was -0.416. For the same compound, the composite z-score [8] was 1.18, the composite z-score [9] was 2.76 and the composite z-score [10] was 1.25. For the same compound, the composite z-score [11] was 1.18, the composite z-score [12] was 0.966 and the composite z-score [13] was 1.16. It also gave a composite z-score [14] of 0.244, a z-score [15] of 0.614 and a composite z-score (Lefty1) of 0.353. The composite z-score [16] was 1.53 and the z-score [17] was -1.54 (inactive).
In the case of `Cc1cc(C)c(C(O)C2C=CC3C(=O)N(C)C(=O)C3N2N2CCCCC2)c(C)c1` (stereo not given), the composite z-score (Albumin (Bos taurus)) was 0.477, the composite Z-score [1] was 1.16 (inactive) and the composite z-score [2] was 0.364. For the same compound, the composite z-score [3] was 0.192, the composite z-score [4] was 0.74 and the composite z-score [5] was 1.81. For the same compound, the composite z-score [6] was 0.83, the composite z-score (Sam68 (KHDRBS1)) was 1.29 and the composite z-score [7] was 0.245. The composite z-score [8] was 1.15, the composite z-score [9] was 2.16 and the composite z-score [10] was 1.18. For the same compound, the composite z-score [11] was -0.193, the composite z-score [12] was 0.985 and the composite z-score [13] was 1.28. For the same compound, the composite z-score [14] was 0.994, the z-score [15] was 0.85 and the composite z-score (Lefty1) was -0.0675. For the same compound, the composite z-score [16] was 0.799 and the z-score [17] was 0.915 (inactive).
In the case of `CCN1C(C)=C(C(=O)OC)[C@@H](c2ccccc2)N2C(=O)[C@](O)(C(=O)OC)[C@@H](c3ccccc3)C(C(C)=O)=C12`, the composite z-score (Albumin (Bos taurus)) was -0.647, the composite Z-score [1] was 0.319 (inactive) and the composite z-score [2] was 0.641. The composite z-score [3] was -0.0483, the composite z-score [4] was 0.916 and the composite z-score [5] was -0.0995. It also gave a composite z-score [6] of -0.141, a composite z-score (Sam68 (KHDRBS1)) of -0.0684 and a composite z-score [7] of 0.708. The composite z-score [8] was -1.15, the composite z-score [9] was 0.189 and the composite z-score [10] was 0.0108. For the same compound, the composite z-score [11] was -0.413, the composite z-score [12] was -1.11 and the composite z-score [13] was 0.679. For the same compound, the composite z-score [14] was 1.05, the z-score [15] was -0.21 and the composite z-score (Lefty1) was 1.1. The composite z-score [16] was -0.531 and the z-score [17] was -1.03 (inactive).
With `COCCOC(=O)N1C(=O)[C@@]2(c3cc(C#CCC(C(=O)OC)C(=O)OC)ccc31)[C@H](c1ccccc1OCCO)N1[C@H](c3ccccc3)[C@H](c3ccccc3)OC(=O)[C@H]1[C@@H]2C(=O)N1CCCCCCC1` the composite z-score (Albumin (Bos taurus)) was -0.0742, the composite Z-score [1] was 2.67 (inactive) and the composite z-score [2] was 1.23. The composite z-score [3] was 0.36, the composite z-score [4] was 0.488 and the composite z-score [5] was 2.18. The composite z-score [6] was 0.385, the composite z-score (Sam68 (KHDRBS1)) was 1.32 and the composite z-score [7] was 1.27. The composite z-score [8] was 1.02, the composite z-score [9] was 1.75 and the composite z-score [10] was 1.18. It also gave a composite z-score [11] of 0.384, a composite z-score [12] of 0.744 and a composite z-score [13] of 1.51. It also gave a composite z-score [14] of 1.05, a z-score [15] of -0.729 and a composite z-score (Lefty1) of 1.55. The composite z-score [16] was 0.529 and the z-score [17] was 0.406 (inactive).

From PubChem BioAssay
